Assay outcomes from PubChem BioAssay.
IDE exosite inh: exo-site inhibitors of human IDE, primary screen, biochemical, fluorescence anisotropy, probe displacement; AID 1259349, 2017; purified IDE, FL-6b probe fluorescence polarization; stronger effect = lower value; 17,000 tested, 6.3% active; Insulin-degrading enzyme (Homo sapiens), P14735; z-score at 20 µM;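 active = z-score of -3 or lower, meaning strong loss of probe binding signal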;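 note: His-tagged human IDE residues 42-1019 made in E. coli with 30 nM FL-6b probe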
Target sequence (P14735 42-1019 limits assumed): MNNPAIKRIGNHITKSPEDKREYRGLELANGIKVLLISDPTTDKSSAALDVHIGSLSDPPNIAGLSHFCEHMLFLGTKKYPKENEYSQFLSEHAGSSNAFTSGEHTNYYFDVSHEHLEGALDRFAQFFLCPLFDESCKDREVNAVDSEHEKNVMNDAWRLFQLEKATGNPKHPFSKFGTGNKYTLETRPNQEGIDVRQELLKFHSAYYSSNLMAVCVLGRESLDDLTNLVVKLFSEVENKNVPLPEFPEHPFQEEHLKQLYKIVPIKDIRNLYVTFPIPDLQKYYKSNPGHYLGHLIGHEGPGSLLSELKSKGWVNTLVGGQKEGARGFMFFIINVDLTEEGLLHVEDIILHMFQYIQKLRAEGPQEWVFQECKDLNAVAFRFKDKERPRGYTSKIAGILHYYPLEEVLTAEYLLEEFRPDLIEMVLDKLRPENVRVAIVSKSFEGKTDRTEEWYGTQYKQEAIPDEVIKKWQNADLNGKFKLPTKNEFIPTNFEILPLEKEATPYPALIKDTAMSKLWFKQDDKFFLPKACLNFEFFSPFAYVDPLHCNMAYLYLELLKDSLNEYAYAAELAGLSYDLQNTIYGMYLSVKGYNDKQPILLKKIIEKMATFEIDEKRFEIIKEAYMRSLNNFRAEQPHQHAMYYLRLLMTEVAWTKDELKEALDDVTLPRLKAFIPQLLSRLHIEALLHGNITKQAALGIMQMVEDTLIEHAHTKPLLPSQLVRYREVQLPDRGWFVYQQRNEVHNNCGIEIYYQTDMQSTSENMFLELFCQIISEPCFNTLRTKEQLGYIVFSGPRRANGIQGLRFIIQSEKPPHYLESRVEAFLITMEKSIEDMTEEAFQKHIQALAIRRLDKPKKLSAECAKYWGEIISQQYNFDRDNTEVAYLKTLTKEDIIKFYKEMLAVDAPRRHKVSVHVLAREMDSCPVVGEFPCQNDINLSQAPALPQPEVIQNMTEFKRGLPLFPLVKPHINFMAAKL
* = called active by the depositor; ! = a repeat was not active. The entries come from a sample that favours hits as a whole.

SMILES	IDE exosite inh
O=C(C1CC1)N1CC[C@H]2[C@H](CO)Nc3ccc(Br)cc3[C@H]21	-0.33
CCCC#Cc1ccc([C@H]2[C@H]3CN(Cc4ccncc4)CCCCN3[C@H]2CO)cc1	-1.2
COc1ccc2c3c([nH]c2c1)[C@@H](CO)N(Cc1nccs1)CC31CN(Cc2ccncc2)C1	-3.2*
N#C[C@H]1[C@H](c2ccccc2-c2cccc(F)c2)[C@@H](CO)N1C(=O)CN1CCOCC1	1.7
COc1cccc(-c2ccc([C@H]3[C@H]4CN(C(=O)NC(C)C)CCCCN4[C@H]3CO)cc2)c1	-10*
OC[C@H]1[C@@H](c2ccc(/C=C/c3ccccc3)cc2)[C@H]2CN(Cc3ccncc3)CCCCN21	-5.7*
COCC(=O)N(C)C[C@H]1[C@H](c2ccccc2)[C@H](CO)N1C(=O)NC(C)C	2
C[C@H]1CN([C@@H](C)CO)C(=O)c2cc(NC(=O)C3CC3)ccc2O[C@@H]1CN(C)S(=O)(=O)c1ccccc1	0.66
O=C(c1ccncc1)N1CC(=O)N2[C@H](C1)[C@H](c1ccc(/C=C/c3ccccc3)cc1)[C@@H]2CO	-0.3
COc1cccc(S(=O)(=O)N2CCCCN3[C@H](C2)[C@@H](c2ccc(-c4cncnc4)cc2)[C@@H]3CO)c1	0.96
CCCNC(=O)N1CC(=O)N2[C@H](CO)[C@@H](c3ccc(-c4ccc(C)cc4)cc3)[C@H]2C1	-3.1*
CS(=O)(=O)N1[C@@H]2Cn3c(ccc(-c4cccc(F)c4)c3=O)[C@H]1[C@@H](C(=O)N1CCCCC1)[C@@H]2CO	-0.67
CCS(=O)(=O)N1CCCCN2[C@@H](CO)[C@H](c3ccc(-c4cccc(C#N)c4)cc3)[C@@H]2C1	0.72
C[C@@H]1CCCCO[C@H](CN(C)C(=O)c2ccncc2)[C@H](C)CN([C@@H](C)CO)C(=O)c2cc(NS(=O)(=O)c3cccs3)ccc2O1	0.99
C[C@@H]1CN([C@@H](C)CO)C(=O)c2ccccc2-c2ccccc2CO[C@@H]1CN(C)S(=O)(=O)c1cccc(C#N)c1	0.23
COc1ccccc1-c1ccc([C@@H]2[C@H]3CN(C(=O)CN4CCOCC4)CCCCN3[C@H]2CO)cc1	0.61
O=C(Cc1ccccn1)N1CC(=O)N2[C@H](CO)[C@H](c3ccc(C#CC4CCCCC4)cc3)[C@H]2C1	-0.87
C[C@H](NC(=O)C[C@@H]1C=C[C@@H](NC(=O)c2cccnc2)[C@@H](CO)O1)c1ccccc1	1.8
COc1ccccc1-c1ccc([C@H]2[C@@H](CO)N3CCCCN(C(=O)c4ccncc4)C[C@H]23)cc1	-17*
CCCC(=O)Nc1ccc2c(c1)OC[C@@H](C)N(C(=O)c1cccnc1)C[C@H](C)[C@@H](OC)CN(C)C2=O	-0.6
CCCC#Cc1ccc([C@@H]2[C@H]3CN(C(=O)NC4CCCC4)CCCCN3[C@H]2CO)cc1	-2.9
CCC(=O)N(C)C[C@H]1[C@@H](c2ccc(C3=CCCCC3)cc2)[C@@H](CO)N1C(C)=O	0.082
COc1ccc2c3c([nH]c2c1)[C@H](CO)N(Cc1ccccc1)CC31CCN(C(=O)NC(C)C)CC1	-1.8
C[C@@H]1CN([C@H](C)CO)C(=O)c2ccccc2-c2ccccc2CO[C@H]1CN(C)C(=O)[C@H]1CCCN1C	-0.57
COc1cccc(-c2ccc(C3[C@@H]4CN(S(=O)(=O)c5ccccc5C)C[C@H]3N4)cc2)c1 (stereo not given in full)	-1.6
SMILES	IDE exosite inh
O=C(Nc1ccc2c(c1)[C@H]1C[C@H](CC(=O)N3CCOCC3)O[C@H](CO)[C@H]1O2)Nc1ccccc1F	0.15
COc1cc(CN2[C@@H]3CNC[C@H]2C3c2ccc(/C=C/c3ccccc3)cc2)cc(OC)c1 (stereo not given in full)	-5.5*!
C[C@@H]1CCCCO[C@@H](CN(C)CC2CC2)[C@@H](C)CN([C@H](C)CO)C(=O)c2cc(NC(=O)c3ccccc3)ccc2O1	0.98
Cc1cccc(-c2ccc([C@@H]3[C@H](CO)N4CCCCN(C(=O)c5ccncc5)C[C@@H]34)cc2)c1	-12*
CCN(C[C@@H]1[C@@H](c2ccccc2)[C@H](CO)N1S(C)(=O)=O)C(=O)C1CCCC1	-0.43
COc1ccccc1C#Cc1ccc([C@@H]2[C@@H](C#N)N(C(=O)C3CCC3)[C@@H]2CO)cc1	-4.6*
C/C=C/c1ccc([C@H]2[C@H]3CN(Cc4ccc(C)cc4)CC(=O)N3[C@H]2CO)cc1	0.44
O=C(NC1CCCC1)N1CCCCN2[C@H](CO)[C@@H](c3ccc(-c4cncnc4)cc3)[C@@H]2C1	-0.14
Cc1ccccc1S(=O)(=O)Nc1ccc2c(c1)C(=O)N(C)[C@@H]1CC[C@@H](CC(=O)O)O[C@H]1CO2	-0.65
COc1ccccc1-c1ccc([C@H]2[C@H](C#N)N[C@@H]2CO)cc1	-12*
O=C(c1ccncc1)N1CCCCN2[C@@H](CO)[C@H](c3ccc(C#Cc4ccccn4)cc3)[C@@H]2C1	-1.1
COc1ccccc1-c1ccc([C@H]2[C@@H](CO)N(C(=O)NC3CCCCC3)[C@H]2C#N)cc1	-6.9*
